# From PubChem BioAssay (NCI)
# The panel holds about 79,000 compounds, 15% with a hit somewhere; the sample as a whole holds those more often. Values without a mark were called inactive. The source made the active and inactive calls. Cut-off read from the data, not from the text of the source: active = growth inhibition above about 70%; inactive = the rest.
# Columns and labels:
# [1] = NCI Yeast Anticancer Drug Screen. Data for the wt1 strain (AID 149);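 note: 0% = growth of vehicle-treated wt1 cultures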; details: S. cerevisiae wt1 strain (SPY 50644) growth inhibition, stronger effect = higher value
# Summary of the method: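 Yeast wt1 strain exposed to compounds; growth inhibition measured relative to vehicle-treated controls.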
# [2] = NCI Yeast Anticancer Drug Screen. Data for the rad50EPP+ strain (AID 151);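 note: 0% = growth of vehicle-treated control cultures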; details: S. cerevisiae rad50 mutant strain, stronger effect = higher value
# Summary of the method: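 rad50EPP+ yeast treated with test compounds. Readout: growth vs vehicle control.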
# [3] = NCI Yeast Anticancer Drug Screen. Data for the rad50 strain (AID 155);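 note: 0% = growth of vehicle-only cultures of the same strain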; details: S. cerevisiae rad50 strain growth inhibition, stronger effect = higher value
# Summary of the method: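 Yeast carrying a defined DNA repair defect were exposed to test compounds, and growth was compared with vehicle-treated controls to give percent inhibition.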
# [4] = NCI Yeast Anticancer Drug Screen. Data for the mec2-1 strain (AID 157); details: S. cerevisiae mec2-1 strain, stronger effect = higher value
# Summary of the method: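 Growth inhibition is read against vehicle-treated controls after compound exposure of the mec2-1 yeast strain, which is defective in DNA damage repair or cell cycle control.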
# [5] = NCI Yeast Anticancer Drug Screen. Data for the rad14 strain (AID 159);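 note: 0% = growth of vehicle-treated control cultures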; details: S. cerevisiae rad14 strain growth inhibition, stronger effect = higher value
# Summary of the method: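 Yeast cells carrying a defined DNA-repair defect were exposed to compounds, and growth inhibition was calculated relative to vehicle-treated control cultures.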
# [6] = NCI Yeast Anticancer Drug Screen. Data for the sgs1 mgt1 strain (AID 161);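 note: 0% = growth of cultures given vehicle only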; details: S. cerevisiae sgs1 mgt1 strain, stronger effect = higher value
# Summary of the method: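 Growth of a repair-deficient yeast mutant was monitored after compound treatment and expressed as inhibition relative to vehicle-treated cultures.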
# [7] = NCI Yeast Anticancer Drug Screen. Data for the CLN2oe strain (AID 163);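 note: 0% = growth of vehicle-only control cultures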; details: S. cerevisiae CLN2oe strain, stronger effect = higher value
# Summary of the method: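 Compound-treated yeast; growth vs vehicle ctrl = % inhibition. Genetically altered strain (cell-cycle control).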
# [8] = NCI Yeast Anticancer Drug Screen. Data for the cln2 rad14 strain (AID 165);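 note: 0% = growth equal to vehicle treated cultures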; details: S. cerevisiae cln2 rad14 strain, stronger effect = higher value
# Summary of the method: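 Growth inhibition, relative to vehicle-treated controls, is the read-out. The test organism is a yeast strain with defined genetic alterations, cln2 rad14.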
# [9] = NCI Yeast Anticancer Drug Screen. Data for the bub3 strain (AID 167); details: S. cerevisiae bub3 mutant strain, stronger effect = higher value
# Summary of the method: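 Compounds were applied to a genetically altered yeast strain carrying a cell-cycle control defect. Growth inhibition was scored against vehicle-treated controls.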
# [10] = NCI Yeast Anticancer Drug Screen. Data for the wt2 strain (AID 169);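 note: 0% = growth of vehicle-treated yeast cultures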; details: S. cerevisiae wt2 strain growth inhibition, stronger effect = higher value
# Summary of the method: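 Compound exposure of yeast; growth compared with vehicle controls; inhibition reported.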
# [11] = NCI Yeast Anticancer Drug Screen. Data for the mlh1 strain (AID 171);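 note: 0% = growth of vehicle-treated control cultures of the same strain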; details: S. cerevisiae mlh1 strain growth inhibition, stronger effect = higher value
# Summary of the method: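 Compounds are applied to a genetically altered yeast strain, and its growth is compared with that of vehicle-treated cultures to give percent inhibition.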
# [12] = NCI Yeast Anticancer Drug Screen. Data for the sgs1 strain (AID 173);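 note: 0% = growth of vehicle-only control cultures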; details: S. cerevisiae sgs1 mutant, stronger effect = higher value
# Summary of the method: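 Compounds applied to genetically altered yeast; growth compared with vehicle-treated cultures to give % inhibition.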
# [13] = NCI Yeast Anticancer Drug Screen. Data for the mlh1 rad18 strain (AID 175); details: S. cerevisiae mlh1 rad18 strain growth inhibition, stronger effect = higher value
# Summary of the method: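 Cells of a genetically altered yeast strain, deficient in DNA damage repair, were treated with compound. Their growth was then compared with that of vehicle-treated cultures to give inhibition.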
# [14] = NCI Yeast Anticancer Drug Screen. Data for the rad18 strain (AID 177); details: S. cerevisiae rad18 mutant growth inhibition, stronger effect = higher value
# Summary of the method: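 Compounds are applied to a repair-deficient yeast strain, and growth is compared with that of vehicle-treated cultures to give percent inhibition.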
# [15] = at 5.0 µM (retest, dose inferred, filed as 0.5)
# [16] = at 50.0 µM (retest, dose inferred, filed as 5.0)
smiles,measurement,setting,value
O=C1C=CC(=O)N1c1ccc2c(c1)OCO2,growth inhibition,[1]; at 1.2 µM,9%
same,growth inhibition,[1]; at 3.7 µM,96% (active)
same,growth inhibition,[1]; at 11.0 µM,100% (active)
same,growth inhibition,[1]; at 33.0 µM,100% (active)
same,growth inhibition,[1]; at 100.0 µM,100% (active)
same,growth inhibition,[2]; at 1.2 µM,9%
same,growth inhibition,[2]; at 3.7 µM,80% (active)
same,growth inhibition,[2]; at 11.0 µM,99% (active)
same,growth inhibition,[2]; at 33.0 µM,99% (active)
same,growth inhibition,[2]; at 100.0 µM,99% (active)
same,growth inhibition,[3]; at 1.2 µM,12%
same,growth inhibition,[3]; at 3.7 µM,86% (active)
same,growth inhibition,[3]; [15],84% (active)
same,growth inhibition,[3]; at 11.0 µM,99% (active)
same,growth inhibition,[3]; at 33.0 µM,99% (active)
same,growth inhibition,[3]; [16],97% (active)
same,growth inhibition,[3]; at 50.0 µM,99% (active)
same,growth inhibition,[3]; at 100.0 µM,99% (active)
same,growth inhibition,[4]; at 1.2 µM,-3%
same,growth inhibition,[4]; at 3.7 µM,76% (active)
same,growth inhibition,[4]; [15],12%
same,growth inhibition,[4]; at 11.0 µM,100% (active)
same,growth inhibition,[4]; at 33.0 µM,100% (active)
same,growth inhibition,[4]; [16],99% (active)
same,growth inhibition,[4]; at 50.0 µM,98.5% (active)
same,growth inhibition,[4]; at 100.0 µM,99% (active)
same,growth inhibition,[5]; at 1.2 µM,21%
same,growth inhibition,[5]; at 3.7 µM,99% (active)
same,growth inhibition,[5]; at 11.0 µM,100% (active)
same,growth inhibition,[5]; at 33.0 µM,100% (active)
same,growth inhibition,[5]; at 100.0 µM,100% (active)
same,growth inhibition,[6]; [15],8%
same,growth inhibition,[6]; [16],98% (active)
same,growth inhibition,[6]; at 50.0 µM,99.2% (active)
same,growth inhibition,[7]; at 1.2 µM,-9%
same,growth inhibition,[7]; at 3.7 µM,40%
same,growth inhibition,[7]; at 11.0 µM,100% (active)
same,growth inhibition,[7]; at 33.0 µM,100% (active)
same,growth inhibition,[7]; at 100.0 µM,99% (active)
same,growth inhibition,[8]; [15],-4%
same,growth inhibition,[8]; [16],98% (active)
same,growth inhibition,[8]; at 50.0 µM,99% (active)
same,growth inhibition,[9]; at 1.2 µM,2%
same,growth inhibition,[9]; at 3.7 µM,90% (active)
same,growth inhibition,[9]; [15],25%
same,growth inhibition,[9]; at 11.0 µM,100% (active)
same,growth inhibition,[9]; at 33.0 µM,99% (active)
same,growth inhibition,[9]; [16],98% (active)
same,growth inhibition,[9]; at 50.0 µM,99.2% (active)
same,growth inhibition,[9]; at 100.0 µM,99% (active)
same,growth inhibition,[10]; at 1.2 µM,17%
same,growth inhibition,[10]; at 3.7 µM,99% (active)
same,growth inhibition,[10]; at 11.0 µM,100% (active)
same,growth inhibition,[10]; at 33.0 µM,100% (active)
same,growth inhibition,[10]; at 100.0 µM,100% (active)
same,growth inhibition,[11]; at 1.2 µM,-11%
same,growth inhibition,[11]; at 3.7 µM,58%
same,growth inhibition,[11]; at 11.0 µM,100% (active)
same,growth inhibition,[11]; at 33.0 µM,100% (active)
same,growth inhibition,[11]; at 100.0 µM,99% (active)
same,growth inhibition,[12]; at 1.2 µM,15%
same,growth inhibition,[12]; at 3.7 µM,85% (active)
same,growth inhibition,[12]; at 11.0 µM,100% (active)
same,growth inhibition,[12]; at 33.0 µM,100% (active)
same,growth inhibition,[12]; at 100.0 µM,100% (active)
same,growth inhibition,[13]; [15],-39%
same,growth inhibition,[13]; [16],97% (active)
same,growth inhibition,[13]; at 50.0 µM,99.2% (active)
same,growth inhibition,[14]; at 1.2 µM,-6%
same,growth inhibition,[14]; at 3.7 µM,58%
same,growth inhibition,[14]; at 11.0 µM,100% (active)
same,growth inhibition,[14]; at 33.0 µM,100% (active)
same,growth inhibition,[14]; at 100.0 µM,99% (active)
O=[N+]([O-])c1cc(S(=O)(=O)Nc2ccccc2)ccc1Cl,growth inhibition,[2]; at 1.2 µM,14%
same,growth inhibition,[2]; at 3.7 µM,6%
same,growth inhibition,[2]; at 11.0 µM,1%
same,growth inhibition,[2]; at 33.0 µM,20%
same,growth inhibition,[2]; at 100.0 µM,48%
same,growth inhibition,[3]; at 1.2 µM,-7%
same,growth inhibition,[3]; at 3.7 µM,3%
same,growth inhibition,[3]; [15],34%
same,growth inhibition,[3]; at 11.0 µM,19%
same,growth inhibition,[3]; at 33.0 µM,90% (active)
same,growth inhibition,[3]; [16],99% (active)
same,growth inhibition,[3]; at 50.0 µM,88.5% (active)
same,growth inhibition,[3]; at 100.0 µM,97% (active)
same,growth inhibition,[4]; at 1.2 µM,-10%
same,growth inhibition,[4]; at 3.7 µM,-5%
same,growth inhibition,[4]; [15],42%
same,growth inhibition,[4]; at 11.0 µM,21%
same,growth inhibition,[4]; at 33.0 µM,91% (active)
same,growth inhibition,[4]; [16],99% (active)
same,growth inhibition,[4]; at 50.0 µM,90.5% (active)
same,growth inhibition,[4]; at 100.0 µM,99% (active)
same,growth inhibition,[5]; at 1.2 µM,-4%
same,growth inhibition,[5]; at 3.7 µM,-8%
same,growth inhibition,[5]; at 11.0 µM,2%
same,growth inhibition,[5]; at 33.0 µM,91% (active)
same,growth inhibition,[5]; at 100.0 µM,98% (active)
same,growth inhibition,[6]; [15],-26%
same,growth inhibition,[6]; [16],95% (active)
same,growth inhibition,[6]; at 50.0 µM,90.5% (active)
same,growth inhibition,[7]; at 1.2 µM,-8%
same,growth inhibition,[7]; at 3.7 µM,-1%
same,growth inhibition,[7]; at 11.0 µM,35%
same,growth inhibition,[7]; at 33.0 µM,93% (active)
same,growth inhibition,[7]; at 100.0 µM,98% (active)
same,growth inhibition,[8]; [15],33%
same,growth inhibition,[8]; [16],97% (active)
same,growth inhibition,[8]; at 50.0 µM,89.2% (active)
same,growth inhibition,[9]; at 1.2 µM,11%
same,growth inhibition,[9]; at 3.7 µM,19%
same,growth inhibition,[9]; [15],-20%
same,growth inhibition,[9]; at 11.0 µM,45%
same,growth inhibition,[9]; at 33.0 µM,91% (active)
same,growth inhibition,[9]; [16],96% (active)
same,growth inhibition,[9]; at 50.0 µM,86.2% (active)
same,growth inhibition,[9]; at 100.0 µM,99% (active)
same,growth inhibition,[10]; at 1.2 µM,-26%
same,growth inhibition,[10]; at 3.7 µM,-6%
same,growth inhibition,[10]; at 11.0 µM,4%
same,growth inhibition,[10]; at 33.0 µM,90% (active)
same,growth inhibition,[10]; at 100.0 µM,99% (active)
same,growth inhibition,[11]; at 1.2 µM,-34%
same,growth inhibition,[11]; at 3.7 µM,-20%
same,growth inhibition,[11]; at 11.0 µM,13%
same,growth inhibition,[11]; at 33.0 µM,89% (active)
same,growth inhibition,[11]; at 100.0 µM,98% (active)
same,growth inhibition,[12]; at 1.2 µM,4%
same,growth inhibition,[12]; at 3.7 µM,-3%
same,growth inhibition,[12]; at 11.0 µM,33%
same,growth inhibition,[12]; at 33.0 µM,89% (active)
same,growth inhibition,[12]; at 100.0 µM,98% (active)
same,growth inhibition,[13]; [15],35%
same,growth inhibition,[13]; [16],100% (active)
same,growth inhibition,[13]; at 50.0 µM,86.8% (active)
same,growth inhibition,[14]; at 1.2 µM,1%
same,growth inhibition,[14]; at 3.7 µM,9%
same,growth inhibition,[14]; at 11.0 µM,27%
same,growth inhibition,[14]; at 33.0 µM,94% (active)
same,growth inhibition,[14]; at 100.0 µM,99% (active)
